Assay results taken from PubChem BioAssay AID1851 (National Center for Advancing Translational Sciences (NCATS), 2009).
Among all 16,000 compounds or so, about 5,700 (36%) were called active. Roughly 24% stayed inconclusive and do not appear here. Calls follow the shape of the dose curve; as a rule, active = well fitted curve in the direction sought with a large enough effect; inconclusive = small, poorly fitted or top-dose-only effect, or effect the other way; inactive = no such curve, though single readings can be large or run the other way. Some of the results follow.

Each compound was assayed against Cytochrome P450 1A2 (Homo sapiens) (UniProt P05177) (assay: Cytochrome panel assay with activity outcomes). Conditions: recombinant CYP, pro-luciferin dealkylation, luminescence, p450-cyp1a2; series mostly up to 57.1 µM.
% is scaled to controls: 0 for no effect and ±100 for the full control effect.

Chain of Cytochrome P450 1A2 (Homo sapiens) (P05177 whole entry, looked up): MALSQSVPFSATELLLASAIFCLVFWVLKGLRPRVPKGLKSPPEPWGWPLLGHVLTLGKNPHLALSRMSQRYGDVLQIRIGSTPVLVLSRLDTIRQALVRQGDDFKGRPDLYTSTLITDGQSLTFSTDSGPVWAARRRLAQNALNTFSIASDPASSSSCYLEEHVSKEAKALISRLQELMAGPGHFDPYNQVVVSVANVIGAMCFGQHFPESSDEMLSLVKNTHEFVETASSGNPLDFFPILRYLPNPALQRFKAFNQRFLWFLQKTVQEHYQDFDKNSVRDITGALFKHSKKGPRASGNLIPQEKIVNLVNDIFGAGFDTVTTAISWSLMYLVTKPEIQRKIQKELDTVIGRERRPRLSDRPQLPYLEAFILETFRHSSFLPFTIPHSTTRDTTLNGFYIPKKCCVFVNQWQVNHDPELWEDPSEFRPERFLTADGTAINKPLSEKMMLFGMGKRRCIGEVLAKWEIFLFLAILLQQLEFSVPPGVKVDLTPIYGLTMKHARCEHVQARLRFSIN

AC50, active:
COCc1nnc(NC(=O)CSc2ccc(C)cc2)s1 12.6 µM
C/C(=N\N1CCN(C2c3ccccc3-c3ccccc32)CC1)c1cccnc1 12.6 µM
CCOc1ccc(C(=O)Nc2ccccc2N2CCCC2)cc1 2.82 µM
c1ccc(Nc2nc(-c3cccnc3)nc3ccccc23)cc1 0.398 µM
CC1CCN(C(=O)CSc2nc3cccnc3n2C)CC1 20 µM
Cc1cccc(CNc2ncncc2-c2ccccc2C)c1 2.51 µM
O=c1cnc2cnc(Nc3ccccc3)nc2n1CCc1ccccc1 3.16 µM
Cc1nn2c3c(cnc2c1-c1ccccc1)C(=O)CC(c1ccccc1)C3 (stereo not given) 3.16 µM
CC1(C)CC(=O)C2=C(C1)Nc1cc3c(cc1C2c1ccc(F)cc1)OCO3 (stereo not given) 6.31 µM
N#C/C(=C(/O)CN1CCCCC1)c1nc(-c2ccc(Cl)cc2)cs1 6.31 µM
COCCn1c(=O)cnc2cnc(Oc3ccc(OC)cc3)nc21 5.01 µM
Cc1ccccc1C(=O)N/N=C/c1ccncc1 12.6 µM
C=CC(C)(C)c1[nH]c2ccccc2c1C1=C(O)C(=O)C(c2c[nH]c3c(CC=C(C)C)cccc23)=C(O)C1=O 25.1 µM
CN(Cc1ccco1)c1ncnc2ccc(-c3ccccc3C#N)cc12 1 µM
CC(C)OC(=O)c1nnn(-c2nonc2N)c1CSc1ccccn1 1.78 µM
CCOC(=O)C1=C(C)N=C2c3ccccc3C(=O)C2C1c1ccc(C)cc1 (stereo not given) 3.16 µM
CC(=O)Nc1nonc1NC(=O)c1ccc(C(C)(C)C)cc1 1 µM
O=C(CCCc1ccccn1)c1ccccc1 5.01 µM
O=C(c1cccc(F)c1)N1CCC2(CCN(Cc3nccs3)CC2)CC1 1.58 µM
N#CCCn1c(=O)cnc2cnc(OCc3ccccc3)nc21 12.6 µM
Cc1cccn2c(/C=N/OCc3cccc(F)c3)c(-c3ccc(Cl)cc3)nc12 2 µM
CC(C)CNC(=O)CCCc1c[nH]c2ccccc12 14.1 µM
CC(C)=CCC/C(C)=C/CC/C(C)=C/CSc1ccccc1C(=O)O 12.6 µM
O=C(COC(=O)COc1ccccc1)Nc1ccc(OC(F)(F)F)cc1 20 µM
CC(=O)C1=C(O)C=C(c2ccco2)CC1c1ccco1 (stereo not given) 5.01 µM
CN(C)Cc1ccccc1-c1cc(N(C)Cc2ccco2)ncn1 15.8 µM
O=[N+]([O-])c1cc(Cl)cc2c1nc(NCCO)c1ccccc12 0.02 µM
COc1ccc(C(C)(C)C)cc1NC(=O)c1cncc(Br)c1 1 µM
O=C(c1cnn(-c2ccccc2)c1)c1ccc2ccccc2c1O 2.51 µM
COc1ccc2c(Cc3c4ccccc4cc4ccccc34)cncc2c1O 0.126 µM
CCN(CC)c1nc(Nc2ccccc2)nc(Oc2ccc(C(=O)OC)cc2)n1 12.6 µM
COc1ccccc1-c1nc(Nc2ccncc2)c2ccccc2n1 0.316 µM
c1ccc2c(Nc3ccncc3)nc(-c3ccc4c(c3)OCO4)nc2c1 1.26 µM
O=C(CSc1nnc2c(n1)[nH]c1ccc(F)cc12)OCc1ccccc1 0.501 µM
COc1cccc(CNCc2ccc(SC)cc2)c1OC 15.8 µM
N/N=C1/c2ccccc2N[C@H]1OC(=O)Nc1ccccc1 0.501 µM
O=C(CSCc1ccc(Cl)cc1)Nc1nccs1 0.178 µM
Cc1cccc(-c2noc(-c3cc4ccccc4oc3=O)n2)c1 3.16 µM
O=c1c(-c2ccc(F)cc2)nc2cnc(N3CCNCC3)nc2n1Cc1cccs1 10 µM
CCN(CC)CCc1nc(-c2ccccc2)no1 5.01 µM
N#Cc1ccccc1-c1cncnc1NCc1cccnc1 0.0631 µM
COc1ccc(C(=O)NC(=S)NC(C)(C)C)cc1Br 0.562 µM
Cc1cc(Br)ccc1NC(=O)CCSc1ccccc1 4.47 µM
CCCCn1c(=N)n(CC(=O)c2ccco2)c2ccccc21 8.91 µM
CC(C)c1cccc2nc3c(c([Si](C)(C)C)c12)Cn1c-3cccc1=O 15.8 µM
Cc1cc(Cl)ccc1OCC(=O)NCc1ccncc1 1.12 µM

AC50, inactive:
Cc1ccccc1NC1=NC(=S)N(c2ccccc2)C12CCOC(C)(C)C2 (stereo not given)
COCCNC(=O)C1CCN(S(=O)(=O)N2CCC3(CC2)OCCO3)CC1
CCC/C=C(\CCC)C(NC(=O)C(C)(C)C)c1ccc(C(=O)OC)cc1 (stereo not given)
Cn1c(=O)c2c(ncn2CCO)n(C)c1=O
COc1ccc(C(C(=O)NC2CCCCC2)N(C(=O)c2sc(C)nc2C)c2ccc(C(C)=O)cc2)cc1 (stereo not given)
O=C(NCC1CCCO1)C1CCC(=O)N1CCc1ccccc1 (stereo not given)
CCC/C=C(\CCC)C(NS(=O)(=O)c1ccc(C(F)(F)F)cc1)c1ccc(-c2ccccc2)cc1 (stereo not given)
COc1ccc(NC(=O)N2CC3(CCN(C(=O)c4ccc(OC)cc4)CC3)C2)cc1
Cc1ccc(NC(=S)NCCN2CCOCC2)cc1C
CN(C(=S)Nc1ccccc1F)C1(c2ccccc2Cl)CCCCC1=O (stereo not given)
COc1ccc(C[C@@](C)(N)C(=O)O)cc1OC
CC(C)(C)c1onc(OCP(=O)(O)O)c1C[C@@H](N)C(=O)O
CC(C)NNC(=O)c1ccncc1
O=C1NC(c2ccccc2)=NC1(NS(=O)(=O)c1ccccc1)C(F)(F)F (stereo not given)
COc1ccccc1CN1CCC2(CC1)CCN(C(=O)c1c(C)noc1C)CC2
Cc1ccnc(NS(=O)(=O)c2ccc(N)cc2)n1
C[C@@H]1C[C@@H]2[C@H]3CCC4=CC(=O)C=C[C@]4(C)[C@]3(F)[C@@H](O)C[C@]2(C)[C@@]1(O)C(=O)CO
Cc1cc(NC(=O)CSc2nc3ccsc3c(=O)n2CCCCC(=O)O)no1
O=C(O)C1=CCCNC1
COC(=O)N1CCC2(CC1)CN(C(=O)Nc1ccccc1)C2
CN(C)N1C(N)=C(C#N)C(c2cccnc2)C2=C1CC(C)(C)CC2=O (stereo not given)
COc1cccc(CN2C(=O)N(C(C)C)C(N(O)C(=O)NC(C)C)C2(C)C)c1OC (stereo not given)
COc1ccccc1CNC(=O)C/C(C)=N/NC(=O)Cc1ccccc1
O=C(CSc1nc2ccccc2c(=O)n1CCCC(=O)N1CCCC1)NCc1ccco1
CCCCOc1ccccc1C1CC(=O)NC2=C1C(=O)CCC2 (stereo not given)
CC(=O)c1cc(NC(=O)c2cccc(C(F)(F)F)c2)c(=O)oc1/C=C/N(C)C
O=c1c(-c2nnc(SCc3ccc(Cl)c(Cl)c3)o2)cccn1Cc1ccccc1
CCCNC(=O)CC(NS(=O)(=O)c1ccc(Cl)cc1)c1ccco1 (stereo not given)
CSc1c(-c2ccccc2)nc2ccccc2c1C(=O)O
Cn1cc(C(=O)c2cccc(Cl)c2Cl)cc1C(=O)O
CC1(C)S[C@@H]2[C@H](NC(=O)[C@@H](NC(=O)N3CCNC3=O)c3ccccc3)C(=O)N2[C@H]1C(=O)O
C=C(C)C(=O)N1CC2(CC(c3cccc(NC(=O)c4ccccc4)c3)=NO2)C[C@@H]1C(N)=O (stereo not given in full)

activity, negative = inhibition, inactive:
Oc1ccc(Cl)cc1C=Nc1cnc2ccccc2c1 -13.2% [at 2.29 µM]
CCOC(=O)CCN1C(=O)[C@H]2[C@H]3[C@H](O)[C@H](O)C/C(=N/OCc4ccccc4)[C@H]3CC[C@@H]2C1=O -13.8% [at 11.4 µM]
O=C1Nc2ccccc2C1=Nc1ccc(S(=O)(=O)Nc2nccs2)cc1 -18.2% [at 11.4 µM]
CCOC(=O)C(C)(C)[C@H](O)C(C)C -1.66% [at 11.4 µM]
Cc1ccc(S(=O)(=O)O[C@H]2C[C@@H](C(C)(C)C)CC[C@@H]2c2ccccc2)cc1 -22.8% [at 2.29 µM]
C[N+]1(CCC(=O)c2ccco2)CC2CCC(CC2)C1 (stereo not given) -10.2% [at 11.4 µM]
c1ccc2c(c1)C(=Nc1ccc(N=C3c4ccccc4-c4ccccc43)cc1)c1ccccc1-2 -19.6% [at 2.29 µM]
COCOc1cc(OC)ccc1C(=O)/C=C\c1ccc2c(c1)OCO2 -3.69% [at 11.4 µM]
CCc1cc2c(nc1CC)CCN(CC/C(C)=N/O[C@@H](C)CN1CCCc3nc(C)c(C)cc31)C2 5.54% [at 11.4 µM]
O=C(O)c1ccc(S(=O)(=O)N=Nc2c(O)[nH]c3ccccc23)cc1 -11.7% [at 11.4 µM]
CCCNC(=O)OC[C@H]1O[C@@H](CCO/N=C\[C@@H](NS(=O)(=O)c2ccc(C)cc2)[C@H](C)/C=C\CC(=O)OC)C=C[C@@H]1Oc1ccc(OC)cc1 2.17% [at 11.4 µM]
OC[C@@H]1O[C@@H](n2cnc3c(SCc4ccccc4)ncnc32)[C@@H](O)[C@H]1O -17.2% [at 2.29 µM]
CO[C@@H]1COC(=O)[C@@H](CCSC)NC(=O)C/C=C\[C@@H](C)COC(=O)CCC[C@H]1C 0.608% [at 11.4 µM]
O=C(O)CSCCc1ccccc1 -15.5% [at 11.4 µM]
CC(=O)N[C@H](Cc1ccc(O)cc1)C(=O)O -11.8% [at 11.4 µM]
Cn1cnc([N+](=O)[O-])c1SCC(=O)O -9.68% [at 11.4 µM]
CCCNC(=O)OC[C@@H]1O[C@H](CCO/N=C(\C)CCN2CCc3nc(-c4ccccc4)c(-c4ccccc4)cc3C2)C=C[C@@H]1Oc1ccc(OC)cc1 -4.45% [at 11.4 µM]
